# Bioassay records deposited in PubChem by National Center for Advancing Translational Sciences (NCATS).
# This is a sample that favours compounds with a hit; in the whole collection about 2.4% have one here.
# D2 PAM-1: positively modulates the human D2 dopamine receptor allosterically; P14416; HEK293 T-REx D2, calcium flux, EC20 dopamine potentiation; AID 485347; 340,000 compounds, 0.34% hits; potentiation, % at 10 µM;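 active = potentiation over 3 SD above the plate norm, cut at about 30% in these data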; also: 0% is about no effect
# Target sequence (P14416 whole entry, looked up): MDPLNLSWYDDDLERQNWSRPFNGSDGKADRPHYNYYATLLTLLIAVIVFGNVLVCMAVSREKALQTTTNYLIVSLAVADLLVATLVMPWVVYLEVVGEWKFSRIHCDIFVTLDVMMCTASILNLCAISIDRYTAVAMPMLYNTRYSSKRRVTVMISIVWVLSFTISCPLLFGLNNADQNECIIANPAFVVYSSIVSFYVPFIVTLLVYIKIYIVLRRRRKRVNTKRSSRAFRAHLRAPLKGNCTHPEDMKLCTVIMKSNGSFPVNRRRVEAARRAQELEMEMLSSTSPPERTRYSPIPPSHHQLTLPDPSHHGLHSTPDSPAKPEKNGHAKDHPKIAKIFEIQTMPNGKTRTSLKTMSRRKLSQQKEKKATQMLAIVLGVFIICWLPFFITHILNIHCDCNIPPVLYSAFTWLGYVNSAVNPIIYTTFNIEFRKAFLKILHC
#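 Tetracycline-induced Hek293 Trex D2 cells, force-coupled to calcium, loaded with no-wash calcium dye. Compound added with 180 s kinetic read for agonism, then EC20 dopamine and a further 180 s read for potentiation.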
# D2 PAM-2: human D2 receptor positive allosteric modulation; P14416; DiscoveRx D2 beta-arrestin cells, luminescence, 90 min; 100% = 57 uM dopamine signal; potentiation, % (test concentration not listed); 360,000 compounds, 0.23% hits; AID 624464; in the data active = potentiation above about 50%
#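 D2 cells co-treated with compound plus 50 nM dopamine (EC20) for 90 min at 37 deg C to detect potentiation. Beta-arrestin recruitment was read as enzyme-fragment luminescence after 1 h at ambient temperature. Full response was set by 57 uM dopamine.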
# D2 antagonist: antagonizes the human D2 dopamine receptor | P14416 | HEK293 TREx D2 cells, calcium flux, dopamine EC80 | inhibition, % at 10 µM | 340,000 compounds, 2% hits | AID 485344; in the data active = inhibition above about 30%; inactive = below that, where a call was filed; also: 0% is about no effect
#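 Tetracycline-induced HEK293 TREx cells expressing D2 receptor forced-coupled to calcium signalling, loaded with no-wash calcium dye. Compounds added and calcium flux read 180 s, then dopamine added at EC80 and read a further 180 s.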
# D2 ag-1: agonists of human D2 dopamine receptor (beta-arrestin). P14416. DiscoveRx PathHunter D2 beta-arrestin, luminescence, 90 min; 100% = 57 uM dopamine signal. activation, % (concentration not given with the values). 360,000 compounds, 0.084% hits; in the data active = activation above about 40%
#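 Agonist mode: compounds alone added to overnight-plated D2 PathHunter cells for 90 min at 37 C, with 57 uM final dopamine (EC100) defining full response. Beta-arrestin recruitment detected by chemiluminescent reagent, read after 1 h at ambient temperature.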
# D2 ag-2: agonists of human D2 dopamine receptor | 340,000 compounds, 0.53% hits | P14416 | HEK293 T-REx D2 cells, calcium flux agonist mode | activation, % at 2 µM;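 active = activation over 3 SD above normal in the single-dose calcium agonist read, cut at about 30% in these data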; also: 0% is about no effect
#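 Agonism is scored from calcium flux in a force-coupled, inducible HEK293 cell line expressing D2, read kinetically for 180 s after compound addition against dopamine controls.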
# * = called active by the depositor; ? = inconclusive; nt = no result shown.
SMILES,D2 PAM-1,D2 PAM-2,D2 antagonist,D2 ag-1,D2 ag-2
FC(F)(F)c1ccc(N2CCN(Cc3ccc4c(c3)OCO4)CC2)nc1,-23.5,-36.7,-13.2,-5.3,-0.9
CCCN(C(=O)c1cc2c(=O)oc3ccccc3c2s1)c1ccccc1C,-1.9,nt,nt,nt,0.6
CC1CCN(S(=O)(=O)c2ccc3c(c2)N(CC(=O)N(C)Cc2ccccc2)C(=O)CO3)CC1,2.8,nt,nt,nt,-0.2
Cc1ccc(NC(=O)c2cc(=O)n(Cc3ccccc3)c(=O)[nH]2)cc1C,9.5,-5.0,33.7*,2.9,nt
COc1cc(OC)cc(C(=O)O/N=C(\N)c2ccncc2)c1,8.6,110.8*,-19.5,?,-0.9
CC(=C/c1ccccc1)/C=N/NC(=O)c1ccccn1,-7.7,-11.4,6.4,-0.5,-0.3
CCc1c(C)sc2c1CCN(Cc1ccc(F)cc1)C2c1ccccc1 (stereo not given),2.8,nt,nt,nt,-0.7
CCC(=O)N1CCc2cc(Br)cc(S(=O)(=O)CCC(=O)N3CCN(c4ccccc4OC)CC3)c21,-16.5,nt,nt,nt,-0.5
CCOc1ccc(/C=N/NC(=O)c2cc3c(OC)cc(OC)c(OC)c3[nH]2)cc1,-19.7,-1.6,55.7*,11.3,0.4
O=C(O)C1C2CCC(C2)C1C(=O)NCCc1ccccc1 (stereo not given),-13.5,-1.4,9.8,-1.0,35.7*
CC(=O)Nc1cccc(NC(=O)Nc2cccc3ccccc23)c1,-11.5,-9.2,46.0*,1.9,0.3
CC1=C(C(=O)OCc2ccccc2)C(c2cccc(F)c2)NC(=O)N1 (stereo not given),1.1,71.9*,2.6,43.6*,-1.4
Cn1c(=O)c2c(nc(SCC(=O)Nc3ccccc3F)n2Cc2ccccc2F)n(C)c1=O,-13.9,nt,nt,nt,1.2
CCCCNC(=O)Cn1c(=O)cc(C)c2c(C)nn(-c3cccc(Cl)c3C)c21,-1.9,nt,nt,nt,1.6
Cc1c(Cl)cccc1NC(=O)Cc1ccc([N+](=O)[O-])cc1,-7.3,6.1,44.8*,2.5,-0.5
CCC(=O)N1CCc2cc(S(=O)(=O)CCC(=O)NCc3ccc(C)cc3)ccc21,-4.7,-9.5,0.5,-0.4,0.3
O=C(Cn1c(=O)n(-c2ccc(Cl)cc2)c(=O)c2sc3ccccc3c21)NC1CCCCC1,0.1,nt,nt,nt,0.9
CC(C)(C)Cn1c(=O)[nH]c(=O)c2cc([N+](=O)[O-])cnc21,-0.8,-6.2,35.4*,-1.5,-1.2
COc1ccc(Cl)cc1C(=O)NCCCn1ccnc1,-12.4,-8.0,2.3,2.5,1.4
N/C(=N\OC(=O)c1ccccc1)c1ccncc1,-24.7,7.2,-12.4,3.2,3.0
COC(=O)c1sc2cccc(F)c2c1S(=O)(=O)N1CCN(c2cccc(C)c2)C(C)C1 (stereo not given),-5.3,nt,nt,nt,-0.2
CCCCSCCCNC(=O)c1cn(CC)c2ccc(S(=O)(=O)N(C)C3CCCCC3)cc2c1=O,3.8,nt,nt,nt,1.3
COc1ccc(OC)c(-c2cc(C(=O)NCc3cccs3)no2)c1,-23.5,-15.4,24.3,-2.2,0.3
CCN(CC(=O)NC(c1ccccc1)c1ccccc1)Cc1nc2ccccc2c(=O)[nH]1,-13.8,-11.2,32.4*,-3.5,5.9
Nc1ccc(C(=O)O)cc1[N+](=O)[O-],-1.5,-5.5,-18.5,-4.7,0.0
SMILES,D2 PAM-1,D2 PAM-2,D2 antagonist,D2 ag-1,D2 ag-2
COc1ccc(Cl)cc1NC(=S)N1CCN(c2ncccn2)CC1,4.9,-1.8,12.5,2.4,12.4
Cn1c(CCCOc2ccc(Cl)cc2Cl)nnc1SCC(=O)Nc1nccs1,1.7,0.1,31.9*,2.1,0.6
NS(=O)(=O)c1ccc(NC(=S)Nc2ccn(Cc3cccc4ccccc34)n2)cc1,-19.4,-5.5,42.3*,-3.5,-0.5
CCOC(=O)c1[nH]ncc1CN1CCCC(C(=O)c2cc(Cl)ccc2OC)C1 (stereo not given),-26.6,-5.6,72.9*,-0.2,0.7
CC(=O)c1ccc(N2CCN(CC(O)COC(c3ccccc3)c3ccccc3)CC2)cc1 (stereo not given),37.1*,-12.2,-17.1,-0.9,-0.8
COc1ccc(CNC(=O)COC(=O)c2n[nH]c3ccccc23)cc1,-8.0,19.9,1.0,-2.4,0.7
O=C1Nc2cc(C(=O)N3CCOCC3)ccc2S/C1=C\c1ccccc1,13.3,-10.3,47.4*,-4.2,0.8
